# Sampled rows, rich in hits. Any-hit rate of the full collection: about 14%.
# LmPK inhibitor: LmPK (Leishmania mexicana) enzyme inhibition | purified LmPK, Kinase-Glo ATP luminescence, 1 h | Potency, µM (titrated, usually from 57.5 µM), for inactives: at the top dose activity change, negative = inhibition, actives largely listed as inhibitors | actives 0.37% (n = 290,000); further: potency means the concentration at half of the fitted maximal effect; on the % scale 0 is the no-effect control and ±100 the full control effect
#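 Screened at intermediate enzyme activity to detect both inhibitors and activators: LmPK at 0.1 nM, with a 0.5 nM enzyme column as activation reference. PEP 0.5 mM, ADP 0.1 mM; ATP detected by luminescence after 1 h.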
# Giardia FBPA inh: blocks Giardia fructose-bisphosphate aldolase activity; actives 0.71% (n = 290,000); purified Giardia FBPA; Potency, µM (doses to about 59.6 µM), for the others: top-dose activity, negative = inhibition, hits mostly inhibitors; AID 2451; further: potency means the concentration at half of the fitted maximal effect; on the % scale 0 is the no-effect control and ±100 the full control effect; nearly all actives have a fitted effect of over 55% in size
# Target sequence (A8B2U2 whole entry, looked up): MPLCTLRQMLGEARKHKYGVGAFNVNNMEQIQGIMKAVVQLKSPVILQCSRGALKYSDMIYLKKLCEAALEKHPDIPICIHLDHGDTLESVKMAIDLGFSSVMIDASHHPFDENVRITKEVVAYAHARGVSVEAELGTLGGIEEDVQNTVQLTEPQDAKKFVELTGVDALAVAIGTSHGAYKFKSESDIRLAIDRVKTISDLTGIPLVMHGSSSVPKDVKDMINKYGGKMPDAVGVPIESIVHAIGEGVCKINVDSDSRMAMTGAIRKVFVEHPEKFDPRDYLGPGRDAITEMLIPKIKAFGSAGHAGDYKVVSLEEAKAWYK
#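 40 nM FBPA preincubated 10 min at RT with compound (up to 57.5 uM final), then substrate plus GAPDH/TPI/NAD/arsenate coupling and diaphorase/resazurin added. Fluorescence read after 20 min at RT, 525/598 nm.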
# Shiga toxin inh: blocks Shiga toxin action in Vero cells. inhibition, % at 38.7 µM. actives 9.2% (n = 290,000). Vero cells, Shiga toxin protein synthesis inhibition reporter; in the data active means inhibition mostly above about 28%, no sharp cut-off; inactive means mostly below about 43%; further: 0% is about no effect
# Cycloheximide cs: affects cycloheximide protein synthesis inhibition readout, counter-screen; cell reporter, cycloheximide protein synthesis inhibition counterscreen; max response, %; actives 12% (n = 300,000); AID 2314; in the data active means max response mostly above about 13%, no sharp cut-off; inactive means mostly below about 14%; further: read at 38.3 µM for the half of the compounds with a filed dose; 0% is about no effect
# NS1 inh: influenza NS1 inhibition. Potency, µM (series often up to 46.1 µM), without a hit: at the highest dose activity, positive = more growth. actives 0.4% (n = 270,000); calls by dose curve; further: potency means the concentration at half of the fitted maximal effect; actives are rising curves; nearly all actives have a fitted effect of over 50% in size
#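 In this qHTS, NS1 from influenza A is expressed in budding yeast, where it slows growth. Cells are switched from glucose to 2% galactose medium (pH 6.0, -URA), treated with compound, and growth recovery is read at OD600.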
# Starred values were filed as active, the others as inactive; i = inactive; ? = inconclusive; · = no result given; [ ] = another dose, or the depositor's remark. Unless noted, the call rests on the fitted dose curve; in most records, active means well fitted curve in the direction sought with a large enough effect; inconclusive means small, poorly fitted or top-dose-only effect, or another doubt; inactive means no such curve, though single readings can be large; an effect the other way counts as inactive or inconclusive.
SMILES,LmPK inhibitor,Giardia FBPA inh,Shiga toxin inh,Cycloheximide cs,NS1 inh
O=C(CSc1nc2ccccc2s1)Nc1ncccn1,1.6%,5.0%,12.7,39.9*,-9.3%
CCN(CC)c1ccc(N=Cc2ccc([N+](=O)[O-])o2)cc1,-29.8%,?,138.6*,56.9*,-36.9%
O=C(O)CCc1ccc(S(=O)(=O)Nc2ccc(OCc3ccccc3)cc2)cc1,7.2%,6.9%,44.6*,13.8*,?
COc1cccc(CN2CC(C(=O)N3CCCCCCC3)CCC2=O)c1 (centres undefined),5.5%,·,5.5,1.4,-8.8%
CC(=O)NC(=O)c1ccc(-c2ccc(Cl)cc2)o1,-11.3%,4.8%,16.9*,25.0*,-18.1%
O=[N+]([O-])c1cc([N+](=O)[O-])c2cc3ccccc3nc2c1,2.7%,-12.6%,3.2,-2.2,-56.8%
CCc1ccc(-c2cc(-c3n[nH]c(=S)n3CC)c3ccccc3n2)cc1,2.6%,?,40.5*,31.6*,20.8%
CCC1(c2ccc(O)cc2)NC(=O)N(C)C1=O (centres undefined),·,1.6%,-13.3,-1.4,·
CCN(CC(=O)Nc1ccc2c(c1)OCCO2)S(=O)(=O)c1ccccc1,1.5%,23.7%,37.2*,23.9*,-5.0%
CCc1ccc(-c2cc(C)no2)cc1S(=O)(=O)NC(C)Cc1ccco1 (centres undefined),0.5%,10.5%,-7.1,1.2,-3.3%
COc1cc(/C=N/Nc2nc(N3CCCC3)nc(N3CCCC3)n2)ccc1O,-2.4%,4.3%,22.7,0.9,12.5%
COc1ccc(C)cc1NC(=O)C(OC(=O)CNC(=O)c1cc(C)cc(C)c1)c1ccccc1 (centres undefined),0.3%,-1.2%,-10.4,-0.9,-0.9%
N/C(=N\OC(=O)c1ccccc1Br)c1cccc([N+](=O)[O-])c1,-2.7%,-4.4%,118.2*,52.0*,-5.8%
Cc1cc[c]([Sb]2[O]C([C@H](O)[C@H](O)C(=O)O)[C@@H](CO)[O]2)cc1 (some centres undefined),·,·,·,·,1.9%
O=C(CCc1ccccc1)NCCSCc1c(F)cccc1Cl,4.0%,1.9%,13.7,23.2*,-38.2%
COc1ccc(C(=O)Sc2ccc(Cl)cc2)cc1OC,-2.8%,0.5%,11.9,8.3,1.0%
O=C(Nc1nc2ccccc2s1)c1cccc(S(=O)(=O)N2CCc3ccccc32)c1,0.1%,-3.2%,21.3,14.1*,12.5%
Cc1cc2c(cc1C)N(CC(=O)N1CCCC1)C(=O)CC(c1ccccc1)=N2,6.6%,20.2%,56.1*,32.8*,-3.0%
Cc1ccc(-c2n[nH]c(=S)n2Cc2ccccc2)cc1,12.6µM*,8.6%,-26.4,0.8,-3.1%
COc1ccc(/C=N/NC(=O)c2ccco2)cc1OCc1ccccc1,0.4%,4.1%,42.5*,19.2*,-3.9%
O=C(c1cnc2nc3ccccc3n2c1)c1cc(F)ccc1O,-0.5%,-17.2%,11.3,13.5*,0.6%
COc1ccc(S(=O)(=O)N2CCN3CCCC3C2)cc1 (centres undefined),7.1%,1.4%,9.7,-2.2,2.2%
C/C(CC(=O)Nc1ccccn1)=N\NC(=O)c1ccc([N+](=O)[O-])cc1Cl,-10.3%,-11.8%,8.0,-2.6,-28.8%
O=C(N/N=C/C=C\c1cccc([N+](=O)[O-])c1)c1cccnc1,-1.5%,-13.8%,11.6,-1.2,3.7%
O=C(/C=C/c1ccc(O)cc1)c1cccs1,·,2.6%,·,·,·
SMILES,LmPK inhibitor,Giardia FBPA inh,Shiga toxin inh,Cycloheximide cs,NS1 inh
CN(C)C(=O)C1CCN(Cc2c[nH]c3ccccc23)CC1,·,·,·,·,2.8%
COc1cccc(NC(=O)CCc2c(C)nn(-c3ccc(N4CCOCC4)nn3)c2C)c1,0.6%,4.7%,22.9,10.6,-6.4%
COc1cccc(-c2nc(-c3ccc(NC(=O)c4cccnc4)cc3)no2)c1,7.6%,-4.4%,-12.0,-3.0,-8.8%
O=C(Nc1ccccc1)N1CCCC2(CCN(C(=O)c3cnccn3)CC2)C1,·,2.7%,·,·,·
C=C(C)CSc1nnc(-c2ccc(OC)cc2)n1N,3.0%,0.9%,53.3*,44.6*,-5.9%
Cc1cccc(NC(=O)c2ccc(Cl)nc2)n1,-6.1%,-2.1%,22.9,14.8,-5.2%
Cc1nn(C)c(C(=O)NNC(=S)Nc2ccc(F)cc2)c1[N+](=O)[O-],2.3%,12.3%,-5.9,9.5,5.3%
CN(C)/[N+]([O-])=N/Oc1cc(ON=[N+]([O-])N2CCN(c3ncccn3)CC2)c([N+](=O)[O-])cc1[N+](=O)[O-],·,-16.4%,-3.1,9.5,·
CC1CC1c1ccc(/C=C(\C#N)C(=O)Nc2ccccc2Cl)o1 (centres undefined),-5.4%,-2.6%,30.1*,51.7*,-14.8%
Cc1cc(C)c(C(CC(=O)c2cccs2)C(C#N)C#N)c(C)c1 (centres undefined),3.9%,-11.3%,83.7*,61.1*,-20.1%
Cc1c(Cl)cccc1NC(=O)CSC(N)=O,0.2%,-7.2%,-14.6,4.2,7.5%
Cc1ccc(C(=O)CSc2nnc(-c3ccco3)o2)o1,-3.5%,-20.5%,55.6*,39.6*,0.9%
Cc1ccc(S(=O)(=O)NC(=O)OC23COCN2COC3)cc1,·,·,·,·,-8.3%
C/C(Cn1nc([N+](=O)[O-])cc1C)=N\NC(=O)c1cccc(Br)c1,-1.6%,-5.1%,21.7,30.9*,-4.9%
COc1ccc(-c2cc(CNS(=O)(=O)c3ccc(NC(C)=O)cc3)on2)cc1,-3.0%,·,10.9,-2.5,-7.3%
CCn1c(C)nc2cc(C(=O)N/N=C/c3cccc(O)c3O)ccc21,-0.7%,-15.3%,67.2*,31.4*,-6.4%
O=C(c1cccc(-c2nnc(-c3ccccc3)o2)c1)N1CCCCCC1,2.1%,9.2%,102.1*,36.5*,-60.5%
CCOC(=O)Cc1csc(NC(=O)c2sc3nc4ccc(CC)cc4cc3c2N)n1,?,-3.2%,81.2*,23.7*,27.4%
O=C(CSc1nc2ccccc2s1)NCCOc1ccccc1,-0.5%,-6.3%,17.2,15.3*,-3.9%
O=C(Cc1ccccc1Cl)Nc1nc2ccccc2[nH]1,0.7%,0.7%,30.7*,31.0*,1.2%
CCOC(=O)C(C)N1C(=O)S/C(=C/c2cc(C)n(-c3ccncc3)c2C)C1=O (centres undefined),5.0%,-12.2%,20.5,17.8*,0.8%
COc1ccc(NC(=O)c2ccco2)c(NC(=O)c2ccc([N+](=O)[O-])cc2)c1,5.7%,15.7%,-2.5,-1.7,8.2%
C/C(=N/NC(=O)c1ccccc1)c1ccc(NC(=O)C(F)(F)F)cc1,6.4%,-6.1%,135.4*,43.1*,5.4%
N#Cc1cccc(-c2nc(Nc3ccccc3)c3ccccc3n2)c1,·,-13.8%,·,·,·
Cc1cc(NC(=O)c2c(F)cccc2Cl)no1,1.1%,-1.5%,55.9*,12.9*,6.3%
SMILES,LmPK inhibitor,Giardia FBPA inh,Shiga toxin inh,Cycloheximide cs,NS1 inh
O=C(O)CC(c1ccc(Cl)cc1)N1Cc2ccccc2C1=O (centres undefined),5.0%,-0.3%,-7.7,-2.1,?
COc1ccc(-c2csc(Nc3ccc(C)cn3)n2)cc1,-9.4%,?,6.8,10.6,-0.5%
O=C1C(Nc2ccccc2)=CC(c2ccc(O)cc2)N1c1ccccc1 (centres undefined),2.6%,-11.0%,44.6*,28.5*,5.8%
O=C(c1cccc(-c2nnc(-c3ccccc3)o2)c1)N1CCCCC1,-4.7%,3.9%,65.8*,51.3*,-34.1%
CS(=O)(=O)Nc1cccc(-c2nc(NCCN3CCOCC3)c3ccccc3n2)c1,·,-6.8%,·,·,·
N#Cc1ccccc1COC(=O)c1ccc(Br)o1,-6.9%,5.6%,54.7,26.0*,-1.5%
